In PubChem BioAssay (NCATS):
Several values for one entry are separate records, joined by “and”; a condition that tells them apart may be missing. Equal values may be shown once. Results filed as inconclusive are left out. Values without a mark were called inactive. Activity calls are given as the source filed them. Calls come from the whole dose curve; as a rule, active = well fitted inhibition curve with a large enough effect; inconclusive = small, poorly fitted or top-dose-only effect; inactive = flat fitted curve, though single readings scatter.

These molecules were tested on CP185 (assay: qHTS profiling for inhibitors of Plasmodium falciparum proliferation (AID 504749; note: nearly all actives have a fitted effect of over 60% in size;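 for activity, negative = inhibition: 0% = DMSO vehicle and full inhibition = artemisinin control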)). Conditions: P. falciparum in erythrocytes, SYBR Green DNA, 72 h; series mostly up to 28.7 µM; activity, negative = inhibition: at the top concentration.
Method in brief: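 P. falciparum-infected erythrocytes (0.3% parasitemia, 2.5% hematocrit final) were exposed to compounds for 72 h at 37 C in 5% CO2, then lysed with SYBR Green buffer overnight at room temperature; parasite DNA fluorescence was normalized to artemisinin and DMSO controls.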
Potency is the fitted concentration of half-maximal effect.

Structure (SMILES) | activity, negative = inhibition | Potency
CCC1(c2ccccc2)CCC(=O)NC1=O (stereo unspecified) | 3.7% | 
C[N+]1(CCC(C(N)=O)(c2ccccc2)c2ccccc2)CCCCC1 | 0.0023% | 
CCC(=O)O[C@H]1CC[C@H]2[C@@H]3CCC4=CC(=O)CC[C@]4(C)[C@H]3CC[C@]12C | 0.886% [at 12.8 µM] | 
OC(c1ccccc1)(c1ccccc1)C1CCNCC1 | 6.52% [at 12.8 µM] | 
CC(C)[N+](C)(CCC(C(N)=O)(c1ccccc1)c1ccccc1)C(C)C | 0.129% [at 12.8 µM] | 
Cc1ncc2n1-c1ccc(Cl)cc1C(c1ccccc1F)=NC2 | 6.77% | 
Cc1ccc(N=CN(C)C=Nc2ccc(C)cc2C)c(C)c1 | 2.17% | 
CC(C)NCC(O)c1ccc(N)c(C#N)c1 (stereo unspecified) | 3.28% | 
CNC(=O)Oc1cccc2ccccc12 | -7.49% | 
CCNc1nc(Cl)nc(NCC)n1 | 1.81% | 
CC[n+]1c(-c2ccccc2)c2cc(N)ccc2c2ccc(N)cc21 |  | 158 nM (active) and 316 nM (active)
CCCCCCCCCCCC[N+](C)(C)CCOc1ccccc1 |  | 7.94 µM (active)
CCOC(=O)NC(O)C(Cl)(Cl)Cl (stereo unspecified) | 5.57% | 
CCN(Cc1ccc(Cl)nc1)/C(=C/[N+](=O)[O-])NC | 4.58% | 
C[C@H]1C(=O)O[C@@H]2CCN3CC=C(COC(=O)[C@](C)(O)[C@]1(C)O)[C@H]23 | 3.32% | 
Oc1c(Br)cc(Br)cc1Br | 2.02% | 

Structure (SMILES) | activity, negative = inhibition | Potency
C[C@]12CC[C@H]3[C@@H](CC=C4C[C@@H](O)CC[C@@]43C)[C@@H]1CC[C@@H]2O | 6.65% | 
COP(=O)(OC)C(O)C(Cl)(Cl)Cl (stereo unspecified) | -10.1% | 
CCN(CC)C(C)C(=O)c1ccccc1 (stereo unspecified) | -3.53% | 
COP(=O)(OC)OC=C(Cl)Cl | -0.795% | 
CNC(=O)NC(O)C(Cl)(Cl)Cl (stereo unspecified) | 2.73% | 
NC(=O)CN1CCCC1=O | 5.21% [at 12.8 µM] | 
CCC1(CC)C(=O)NC(=O)NC1=O | 4.48% | 
O=c1n(Cl)c(=O)n(Cl)c(=O)n1Cl | -10.4% | 
CC(C)C(Br)C(=O)NC(N)=O (stereo unspecified) | -1.34% | 
CN(C)C(=S)SSC(=S)N(C)C |  | 2 µM (active)
COP(=S)(OC)Oc1ccc(Sc2ccc(OP(=S)(OC)OC)cc2)cc1 | 7.24% | 
NCc1cccnc1 | 7.62% | 
COc1ccc(C(=O)N2CCCC2=O)cc1 | 1.82% | 
c1ccc2nc(N3CCNCC3)ccc2c1 | 15.3% | 
CC(C)(C)OC(=O)c1ncn2c1[C@@H]1CCCN1C(=O)c1c(Br)cccc1-2 | 3.07% | 
